# From PubChem BioAssay (NCATS)
# Results filed as inconclusive are left out. Unmarked numbers belong to inactive results. Calls of active or inactive are those of the source. Calls follow the shape of the dose curve; as a rule, active = well fitted curve in the direction sought with a large enough effect; inconclusive = small, poorly fitted or top-dose-only effect, or another doubt; inactive = no such curve, though single readings can be large; an effect the other way counts as inactive or inconclusive.
# Tested on: not listed separately
# Assay: Quantitative high throughput screen for delayed death inhibitors of the malarial parasite plastid, 48 hour incubation (AID 488752); also: nearly all actives have a fitted effect of over 65% in size; also: potency is read from the fitted curve at half-maximal effect; as to activity change, negative = inhibition: % is scaled to controls: 0 for no effect and ±100 for the full control effect
# Details: Plasmodium falciparum growth; series mostly up to 28.7 µM; activity change, negative = inhibition: at the top concentration
# In short: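 Cultures: infected erythrocytes at final 2% hematocrit and 0.1% parasitemia in Albumax-supplemented RPMI. Parasites express integrated firefly luciferase. Incubation with compound lasts 48 h before luminescent detection of remaining reporter activity.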
SMILES,"activity change, negative = inhibition [%]",Potency
Cc1cn([C@H]2C=C[C@@H](CO)O2)c(=O)[nH]c1=O,-0.797,
Cn1c(=O)c2c(ncn2C)n(C)c1=O,-26.8,
CC12CC3CC(C)(C1)CC(N)(C3)C2,-0.71,
CC(CCc1ccc(O)cc1)NCCc1ccc(O)c(O)c1 (centres undefined),,13.1 µM (active)
CCCCc1oc2ccccc2c1C(=O)c1cc(I)c(OCCN(CC)CC)c(I)c1,,9.28 µM (active)
CC1COc2c(N3CCN(C)CC3)c(F)cc3c(=O)c(C(=O)O)cn1c23 (centres undefined),6.25,
CCC1(c2ccccc2)C(=O)NCNC1=O,-26.6,
NS(=O)(=O)c1cc2c(cc1Cl)NCNS2(=O)=O,11.9,
CN1CCN2c3ccccc3Cc3ccccc3C2C1 (centres undefined),-2.81,
NC(CO)C(=O)NNCc1ccc(O)c(O)c1O (centres undefined),-15.2,
CC(C)C(=O)Nc1ccc([N+](=O)[O-])c(C(F)(F)F)c1,23.5,
CCC1(C)CC(=O)NC1=O (centres undefined),19.8,
NCCCCCC(=O)O,-0.606,
CN1CCC(=C2c3ccccc3CC(=O)c3sccc32)CC1,-2.68,
C[C@](N)(Cc1ccc(O)c(O)c1)C(=O)O,8.92,
Clc1ccccc1C(c1ccccc1)(c1ccccc1)n1ccnc1,,1.04 µM (active)
NC(=O)OCC(COC(N)=O)c1ccccc1,0.592,
CC(COc1ccccc1)N(CCCl)Cc1ccccc1 (centres undefined),11.3,
Nc1nnc(-c2cccc(Cl)c2Cl)c(N)n1,-1.39,
NC12CC3CC(CC(C3)C1)C2,2.3,
COc1ccc2[nH]cc(CCNC(C)=O)c2c1,1.49,
Nc1nc2c(ncn2COC(CO)CO)c(=O)[nH]1,8.62,
Cc1ccccc1N1C(=O)c2cc(S(N)(=O)=O)c(Cl)cc2NC1C (centres undefined),0.27,
CN(C)c1nc(N(C)C)nc(N(C)C)n1,-0.0259,
CCOC(=O)C(C)(C)Oc1ccc(Cl)cc1,21,
CCc1cccc2c3c([nH]c12)C(CC)(CC(=O)O)OCC3 (centres undefined),20.7,
Cc1cc(C(C)(C)C)c(O)c(C)c1CC1=NCCN1,-9.07,
CC(C)(Oc1ccc(C2CC2(Cl)Cl)cc1)C(=O)O (centres undefined),3.27,
COc1ccc2c(c1)c(CC(=O)O)c(C)n2C(=O)c1ccc(Cl)cc1,7.07,

# Target: Thioredoxin reductase 1, cytoplasmic (Rattus norvegicus) (UniProt O89049)
# Assay: qHTS Assay for Substrates of Mammalian Selenoprotein Thioredoxin Reductase 1 (TrxR1) (AID 488772);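 also: 0% is about no effect; a drop in NADPH fluorescence below the no-compound background marks a TrxR1 substrate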
# Details: purified TrxR1, NADPH consumption substrate assay; series mostly up to 57.1 µM; activity change, negative = NADPH consumption: at the top concentration
# In short: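 In this dual-purpose format, potential substrates are identified from the first fluorescence read after selenite addition, not from the 8-minute delta. Rat enzyme is preincubated with NADPH and then with compound at ~22 deg C.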
# Sequence of Thioredoxin reductase 1, cytoplasmic (Rattus norvegicus) (O89049 whole entry, looked up): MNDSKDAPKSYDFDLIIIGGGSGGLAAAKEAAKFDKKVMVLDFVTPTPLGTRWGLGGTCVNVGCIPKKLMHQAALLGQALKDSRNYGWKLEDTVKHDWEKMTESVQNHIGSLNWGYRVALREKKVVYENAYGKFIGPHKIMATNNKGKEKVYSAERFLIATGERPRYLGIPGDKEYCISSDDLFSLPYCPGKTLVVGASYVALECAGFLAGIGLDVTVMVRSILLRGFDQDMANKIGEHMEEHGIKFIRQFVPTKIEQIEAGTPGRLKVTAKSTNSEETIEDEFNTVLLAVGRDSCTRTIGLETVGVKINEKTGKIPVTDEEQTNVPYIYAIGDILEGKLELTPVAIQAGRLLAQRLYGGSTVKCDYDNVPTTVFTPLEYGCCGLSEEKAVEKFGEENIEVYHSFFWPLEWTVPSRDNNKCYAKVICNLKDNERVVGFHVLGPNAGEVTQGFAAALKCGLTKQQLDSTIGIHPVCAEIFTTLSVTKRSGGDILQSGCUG
row,SMILES,"activity change, negative = NADPH consumption [%]"
1,Cc1cn([C@H]2C=C[C@@H](CO)O2)c(=O)[nH]c1=O,-7.97
2,Cn1c(=O)c2c(ncn2C)n(C)c1=O,-1.51
3,CC12CC3CC(C)(C1)CC(N)(C3)C2,-8.38
4,CC(CCc1ccc(O)cc1)NCCc1ccc(O)c(O)c1 (centres undefined),-7.67
5,CCCCc1oc2ccccc2c1C(=O)c1cc(I)c(OCCN(CC)CC)c(I)c1,-7.96
6,CC1COc2c(N3CCN(C)CC3)c(F)cc3c(=O)c(C(=O)O)cn1c23 (centres undefined),235
7,CCC1(c2ccccc2)C(=O)NCNC1=O,-3.53
8,NS(=O)(=O)c1cc2c(cc1Cl)NCNS2(=O)=O,-10.1
9,CN1CCN2c3ccccc3Cc3ccccc3C2C1 (centres undefined),-10.1
10,NC(CO)C(=O)NNCc1ccc(O)c(O)c1O (centres undefined),1.45
